Where “and” joins values, the source holds several entries; their conditions need not be identical. Equal entries are not always repeated. Among all 410,000 compounds or so, about 2,400 (0.59%) were called active. Cut-off read from the data, not from the text of the source: active = max activation above about 30%; inactive = the rest. Many of the other results were omitted from the sample, so actives are more common in it than they were.

For the assay, the target named is D(3) dopamine receptor (Homo sapiens) (UniProt P35462). The assay is described as follows: qHTS of D3 Dopamine Receptor Agonist: qHTS. Note: 0% is about no effect. Conditions: D3R DiscoveRx beta-arrestin cells, luminescence, 90 min; hits give high values. In outline: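 Agonist mode: compounds and dopamine controls were applied to plated cells for 90 min at 37 degrees C after an overnight attachment at 1500 cells/well. Luminescent read-out followed 30 - 60 minutes at room temperature with DiscoveRx detection reagent.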
Sequence of D(3) dopamine receptor (Homo sapiens) (P35462 whole entry, looked up): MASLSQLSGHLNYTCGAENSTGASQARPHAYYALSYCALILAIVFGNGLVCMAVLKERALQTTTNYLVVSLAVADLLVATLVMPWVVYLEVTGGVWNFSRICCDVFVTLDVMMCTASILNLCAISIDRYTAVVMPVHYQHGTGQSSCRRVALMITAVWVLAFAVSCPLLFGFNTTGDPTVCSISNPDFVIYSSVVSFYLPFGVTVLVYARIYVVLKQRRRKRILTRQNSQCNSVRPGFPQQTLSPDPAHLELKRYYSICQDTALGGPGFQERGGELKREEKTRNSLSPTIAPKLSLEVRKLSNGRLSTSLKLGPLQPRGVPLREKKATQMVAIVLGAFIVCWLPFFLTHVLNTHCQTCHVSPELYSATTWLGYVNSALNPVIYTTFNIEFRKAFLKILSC
For orientation: In qHTS, concentration-response curves come from the screen itself.
Consider `Cc1ccc2nc(CN3CCN(S(=O)(=O)c4ccc(C)c(C)c4)CC3)oc2c1`, for which the max activation is -11.8% (inactive).

Take `COc1cccc(N2CCN(C(=O)CCCCCn3c(=O)[nH]c4ccccc4c3=O)CC2)c1`: the max activation was -3.38% (inactive).

With `Cc1noc(C)c1S(=O)(=O)N1CCCC(C(=O)Nc2nccs2)C1` (stereo unspecified), the max activation is 2.46% (inactive).

For `CCN1CCN(CCCNC(=O)c2ccc3c(c2)sc2nc(-c4ccc(OC)cc4)cn23)CC1`, the max activation was -6.77% (inactive).

Regarding `O=C(CC1C(=O)NCCN1C(=O)c1ccc([N+](=O)[O-])cc1)Nc1cccc(Cl)c1` (stereo unspecified), the max activation was 38.6% (active).

As to `Cc1ccc(C)c(N2CCN(Cc3nnc(-c4ccccc4)o3)CC2)c1`, the max activation was -22.5% (inactive).

For `CC(C(=O)O)c1ccc(C2CCCCC2)c2ccccc12` (stereo unspecified), the max activation was 4% (inactive).

In the case of `CCc1cccc(-n2nnc(-c3nsc(NC(=O)c4ccc(C)cc4)n3)c2C)c1`, the max activation was -11.9% (inactive).

Regarding `CC(C)CCNC(=O)c1cccnc1Sc1ccccc1`, the max activation was -0.291% (inactive).

As for `Cc1ccc(C(=O)OCC(=O)NC2CCCCCCC2)cc1C`, the max activation was 1.29% (inactive).

As for `O=C(NCCN1C(=O)S/C(=C\c2cccnc2)C1=O)c1ccc(S(=O)(=O)N2CCCC2)cc1`, the max activation was 31.1% (active).

Consider `O=C(c1ccco1)n1nc(-c2ccc(Cl)cc2)nc1NCc1ccccc1`, for which the max activation was -9.35% (inactive).

For `Cc1ccc(OCCSc2nc(C)c(Cc3ccccc3)c(=O)[nH]2)cc1`, the max activation is 4.35% (inactive).

As for `O=C(CC[C@H]1O[C@@H](n2ccc(=O)[nH]c2=O)[C@H](O)[C@@H]1O)N[C@H](Cc1ccccc1)C(=O)NCCCN1CCCC1=O`, the max activation is -10.2% (inactive).

Consider `COc1ccc(-c2nc3sc(CCNS(=O)(=O)c4ccc(F)c(C)c4)c(C)n3n2)cc1`, for which the max activation is 6.72% (inactive).

On to `COc1ccccc1CNCc1ccc(C(=O)O)s1`, for which the max activation was 6.32% (inactive).

With `CC(Oc1ccccc1)C(=O)N[C@@H]1C(=O)N2[C@@H]1SC(C)(C)[C@@H]2C(=O)O` (stereo partly specified), the max activation was 8.72% (inactive).

For the molecule `O=P(O)(O)OC[C@H](O)CO`, the max activation was -12.8% (inactive).

As for `NC(=O)c1ncn([C@@H]2O[C@H](CNCc3cnc(N4CCOCC4)s3)[C@@H](O)[C@H]2O)n1`, the max activation is 0% (inactive).

`Cc1ccc(C)c(N2CCN(C(=O)CCc3nc(-c4cccc(C(F)(F)F)c4)no3)CC2)c1`: the max activation was 11.8% (inactive).

In the case of `Cc1ccc(S(=O)(=O)C(C#N)c2nc3ccccc3nc2N2CCCC2)cc1C` (stereo unspecified), the max activation is 44.8% (active).

On to `CSc1ccc(/C=N\NC(=O)COc2ccc(Cl)cc2Br)cc1`, for which the max activation is 32.8% (active).

Turning to `CCc1ccc(CNCc2c(C(=O)O)n(Cc3ccc(F)cc3Cl)c3cc(OC)ccc23)cc1`, the max activation was -22.5% (inactive).

With `CCCOc1ccc(NC(=O)CC2C(=O)N(c3ccccc3)C(=O)N2Cc2ccco2)cc1` (stereo unspecified), the max activation was 8.76% (inactive).

With `CNCC(O)c1ccc(O)c(O)c1` (stereo unspecified), the max activation is 137% (active).

Consider `Cc1ccc(CNC(=O)CCC(=O)N2Cc3ccccc3Oc3ncccc32)cc1`, for which the max activation was -12% (inactive).

For `C=C1C(=C/C=C2\CCC[C@]3(C)[C@@H]([C@H](C)CCCC(C)(C)O)CC[C@@H]23)C[C@@H](O)C[C@@H]1O`, the max activation was 31.6% (active).

For `N#Cc1ccccc1Cn1cnc2nc3c(cc2c1=O)CCCC3`, the max activation is -7.33% (inactive).

Regarding `Cc1ccc(C(=O)COC(=O)c2cccc(N3C(=O)c4c(C)nc5ccccc5c4C3=O)c2)cc1C`, the max activation was 40.4% (active).

With `CCn1cc(C(=O)N(C)Cc2ccccc2)c(=O)c2cc(S(=O)(=O)N3CCCCCC3)ccc21`, the max activation was 3.05% (inactive).

For `Cc1ccc(-n2nc(CO)c(C(=O)NCCc3ccccc3)n2)cc1`, the max activation was 1.72% (inactive).

`CCc1nc2c(cnn2-c2ccc(C)cc2)c(=O)n1-c1ccc(C)cc1`: the max activation is 0.0293% (inactive).

Consider `Cc1cccc(N2CCN(C(=O)CCSCc3ccccc3F)CC2)c1C`, for which the max activation was -6.07% (inactive).

Consider `CC1(C)OC[C@@H](COC(=O)CCc2ccc(OC[C@@H](O)CNCCNC(=O)N3CCOCC3)cc2)O1`, for which the max activation is -23.2% (inactive) and -20.2% (inactive).

On to `CC1(C)SC2C(NC(=O)COc3ccccc3)C(=O)N2C1C(=O)O` (stereo unspecified), for which the max activation is 2.21% (inactive) and 6.06% (inactive).

Consider `COC(=O)c1c(NC(=O)CCCOc2ccccc2)sc2c1CCC(C)C2` (stereo unspecified), for which the max activation is 4.8% (inactive).

Regarding `COc1ccc(S(=O)(=O)NCCSc2nnnn2-c2ccccc2)cc1`, the max activation was -5.06% (inactive).

With `Cc1cc(C)cc(C(=O)N(CCc2ccccc2)C2=CC3CCC(C2)N3C)c1` (stereo unspecified), the max activation is -13.4% (inactive).

In the case of `CCOc1ccc(Nc2oc(/C=C/c3ccc(F)cc3)nc2C#N)cc1`, the max activation is -13.3% (inactive).

In the case of `N#CC(C(=O)c1ccc(S(=O)(=O)N2CCCCCC2)cc1)c1nc2ccccc2[nH]1` (stereo unspecified), the max activation was 24% (inactive).

On to `CC(=O)Nc1cccc(NC(=O)CSc2cn(CC(=O)N3CCCC3)c3ccccc23)c1`, for which the max activation is 11.5% (inactive).

Take `Cc1ccccc1NC(=O)c1c(NC(=O)c2ccccc2F)sc2c1CCC(C)C2` (stereo unspecified): the max activation is 4.23% (inactive).

For the molecule `Cc1cccc2c(=O)cc(CSc3ccccc3NC(=O)C(C)C)[nH]c12`, the max activation is 3.87% (inactive).

As for `Cc1ccc(NC(=O)[C@H](Cc2ccccc2)NC(=O)CC[C@H]2O[C@@H](n3ccc(=O)[nH]c3=O)[C@H](O)[C@@H]2O)cc1C`, the max activation was 63.9% (active).

`COc1ccc(C(=O)c2oc3ccccc3c2NC(=O)COc2cccc(C)c2)cc1`: the max activation is -8.79% (inactive).

`COc1cc(SC#N)ccc1N=Cc1c(C)[nH]n(-c2ccc(C)cc2)c1=O`: the max activation is 37.3% (active).

In the case of `CCOc1ccc(OCC)c(-c2c(=O)n(OCc3ccc(Cl)cc3)c3ccccc3[n+]2[O-])c1`, the max activation was 39.5% (active).

In the case of `COc1cccc(Nc2nc3ccccc3c3nncn23)c1`, the max activation is 10.1% (inactive).

In the case of `O=C(Cn1nnc(-c2ccccc2)n1)N/N=C/c1ccc(-c2ccc(Cl)cc2)o1`, the max activation is 34.9% (active).

As for `COc1cccc(C(=O)Nc2c3c(nn2-c2cccc(C)c2C)CS(=O)(=O)C3)c1OC`, the max activation is -20.8% (inactive).

On to `COc1ccccc1N1CCN(c2ncnc3onc(-c4ccc(F)cc4)c23)CC1`, for which the max activation is -8.86% (inactive).

With `COc1ccc(C(=O)NC2CC2)cc1OC1CCN(C/C=C/c2ccccc2)CC1`, the max activation was -13.2% (inactive).

Turning to `O=C1OC(/C=C/c2ccccc2)=NC/1=C/c1ccco1`, the max activation is 30.1% (active).

With `COc1cccc(C(=O)Nc2ccc3oc(-c4ccc5ccccc5c4)nc3c2)c1`, the max activation was 15.1% (inactive).

Turning to `C[C@H](NC(=O)c1nc[nH]c1C(=O)NCC(=O)OC(C)(C)C)C(=O)OCc1ccccc1`, the max activation is 48.3% (active).

With `CN[C@@H]1[C@@H](O)[C@@H](O[C@@H]2[C@H](O)[C@H](O[C@H]3OC(CN)=CC[C@H]3N)[C@@H](N)C[C@H]2N)OCC1(C)O` (stereo partly specified), the max activation was -3.05% (inactive).
